From PubChem BioAssay (NCI) come the findings set out here.

Test systems include HCT-15 colon; HT29 colon; SNB-75 CNS; SNB-19 CNS; U251 CNS; PC-3 prostate; SK-MEL-5 melanoma; UACC-62 melanoma; LOX IMVI melanoma; SK-MEL-28 melanoma; SK-MEL-2 melanoma; EKVX NSCLC; SN12C renal; UO-31 renal; TK-10 renal; ACHN renal; CAKI-1 renal; A498 renal; CCRF-CEM leukemia; MOLT-4 leukemia.
What all share (assay): NCI-60 one-dose screen, 48 h (100 = growth as untreated, 0 = no growth, -100 = all killed)
Conditions in all cases: 10 µM unless noted

About 83,000 compounds went through this panel and 20% of them were active in at least one assay; those are over-represented in the sample as a whole.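 Results are percent growth after 48 hours of single-concentration exposure. 100 means growth as in untreated cells, lower positive values show inhibition; negative values down to -100 show cell death.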 Unmarked numbers belong to inactive results. Activity calls are given as the source filed them. How the source made its calls: active means growth percent below 10; inactive means the rest.

Consider `O=C1NCC(c2cc3ccccc3[nH]c2=O)Nc2ccccc21` (stereo not given), for which the growth is 106% in the experiment with HCT-15 colon; 98.3% in the experiment on HT29 colon; 99.6% in the experiment with SNB-75 CNS; 102% in the experiment on SNB-19 CNS; 102% with U251 CNS; 93.2% in the experiment with PC-3 prostate. The growth in the experiment on SK-MEL-5 melanoma was 97.2%; with UACC-62 melanoma it was 98.3%; in the experiment with LOX IMVI melanoma, 98.5%; in the experiment on SK-MEL-28 melanoma, 103%; with SK-MEL-2 melanoma it was 100%; in the experiment on EKVX NSCLC, 106%. Also, the growth with SN12C renal was 99.7%; with UO-31 renal it was 76.8%; in the experiment with TK-10 renal, 87.8%; with ACHN renal, 99.7%; with CAKI-1 renal it was 88.1%; in the experiment with A498 renal, 104%. Also, the growth in the experiment with CCRF-CEM leukemia was 110%; in the experiment with MOLT-4 leukemia, 111%.
Consider `CC/C=C\C[C@H](O)C/C=C1/C(=O)C(Cl)=C[C@@H]1C/C=C\CCCC(=O)OC`, for which the growth is -61.5% (active) with HCT-15 colon; -76.7% (active) in the experiment with HT29 colon; 50% with SNB-75 CNS; -10.9% (active) in the experiment with SNB-19 CNS; -75.7% (active) in the experiment with U251 CNS; -33.9% (active) in the experiment with PC-3 prostate. For the same compound, the growth in the experiment with SK-MEL-5 melanoma is -77.7% (active); in the experiment on UACC-62 melanoma it was -57% (active); in the experiment on LOX IMVI melanoma, -89.9% (active); in the experiment on SK-MEL-28 melanoma, -2.03% (active); with SK-MEL-2 melanoma it was -21% (active); in the experiment on EKVX NSCLC it was -63.2% (active). Further, the growth in the experiment on SN12C renal was -51.7% (active); in the experiment with UO-31 renal, -94.5% (active); with TK-10 renal, -34.2% (active); in the experiment on ACHN renal, -43.6% (active); with CAKI-1 renal it was 13.2%; with A498 renal, 1.86% (active). Also, the growth is -3.78% (active) in the experiment with CCRF-CEM leukemia and -6.11% (active) in the experiment on MOLT-4 leukemia.
On to `CC/C=C\C[C@H]1C/C=C2/C(=O)C(Cl)=C[C@@H]2C/C=C\CCCC(=O)O1`, for which the growth was -90.8% (active) with HCT-15 colon; -55.6% (active) with HT29 colon; -19.9% (active) in the experiment with SNB-75 CNS; -40.2% (active) in the experiment on SNB-19 CNS; -79.2% (active) with U251 CNS; -69.9% (active) with PC-3 prostate. In addition, the growth in the experiment on SK-MEL-5 melanoma is -62.6% (active); in the experiment with UACC-62 melanoma, -53.1% (active); in the experiment with LOX IMVI melanoma, -91.4% (active); in the experiment with SK-MEL-28 melanoma it was -43% (active); in the experiment on SK-MEL-2 melanoma, -44.1% (active); in the experiment with EKVX NSCLC, -82% (active). Moreover, the growth was -1.11% (active) in the experiment with SN12C renal; -93.8% (active) in the experiment on UO-31 renal; -55.3% (active) with TK-10 renal; -64.6% (active) in the experiment with ACHN renal; 2.64% (active) in the experiment with CAKI-1 renal; -68.3% (active) in the experiment with A498 renal. For the same compound, the figures for the growth with CCRF-CEM leukemia and in the experiment with MOLT-4 leukemia were -19.1% (active) and -9.42% (active), respectively.
In the case of `N#Cc1c(NC(=O)c2ccc([N+](=O)[O-])o2)[n+]([O-])c2cc(F)c(F)cc2[n+]1[O-]`, the growth in the experiment on HCT-15 colon is 95.1%; in the experiment on HT29 colon it was 102%; with SNB-75 CNS, 114%; in the experiment on SNB-19 CNS it was 121%; in the experiment with U251 CNS it was 102%; in the experiment with PC-3 prostate it was 98.8%. Besides, the growth was 79.6% with SK-MEL-5 melanoma; 100% with UACC-62 melanoma; 84.7% with LOX IMVI melanoma; 99.7% in the experiment on SK-MEL-28 melanoma; 34.6% in the experiment on SK-MEL-2 melanoma; 149% with EKVX NSCLC. In addition, the growth in the experiment with SN12C renal was 108%; in the experiment on UO-31 renal, 40.8%; in the experiment with TK-10 renal, 179%; with ACHN renal it was 109%; in the experiment with CAKI-1 renal, 113%; in the experiment on A498 renal, 151%. Further, the growth is 100% in the experiment with CCRF-CEM leukemia and 120% with MOLT-4 leukemia.
Consider `O=S(=O)(NCCCNc1nccc(-c2c(-c3ccc(F)c(O)c3)nc3sccn23)n1)c1ccc(Cl)cc1`, for which the growth was 82.7% in the experiment on HCT-15 colon; 70.1% with HT29 colon; 122% with SNB-75 CNS; 115% with SNB-19 CNS; 84.5% with U251 CNS; 58.7% in the experiment on PC-3 prostate. For the same compound, the growth in the experiment on SK-MEL-5 melanoma is 47.2%; in the experiment with UACC-62 melanoma, 6.74% (active); with LOX IMVI melanoma, 45.5%; in the experiment on SK-MEL-28 melanoma, 23.3%; in the experiment on SK-MEL-2 melanoma, 27.7%; in the experiment with EKVX NSCLC, 101%. Besides, the growth was 77.4% in the experiment with SN12C renal; 67.8% in the experiment with UO-31 renal; 135% with TK-10 renal; 65.9% in the experiment on ACHN renal; 54.7% in the experiment on CAKI-1 renal; 109% in the experiment with A498 renal. The results for the growth in the experiment with CCRF-CEM leukemia and with MOLT-4 leukemia were 35.2% and 46.1%, respectively.
Consider `COC(=O)CCCCCCN=Cc1c(O)c(O)c(C(C)C)c2cc(C)c(-c3c(C)cc4c(C(C)C)c(O)c(O)c(C=NCCCCCCC(=O)OC)c4c3O)c(O)c12`, for which the growth is 13.1% in the experiment on HCT-15 colon; 6.88% (active) in the experiment with HT29 colon; 59.4% in the experiment on SNB-75 CNS; 17.6% with SNB-19 CNS; 11.5% in the experiment with U251 CNS; 16% in the experiment on PC-3 prostate. For the same compound, the growth in the experiment with SK-MEL-5 melanoma is 43.4%; with UACC-62 melanoma, 17.7%; with LOX IMVI melanoma, 21.4%; with SK-MEL-28 melanoma, 36.1%; with SK-MEL-2 melanoma, 24.7%; in the experiment with EKVX NSCLC it was 23.9%. Besides, the growth in the experiment with SN12C renal is 22.8%; in the experiment on UO-31 renal it was 21.8%; with TK-10 renal, 12.4%; in the experiment on ACHN renal it was 21.6%; with CAKI-1 renal it was 65.4%; in the experiment on A498 renal, 46.1%. For the same compound, the growth was 16.1% in the experiment on CCRF-CEM leukemia and 15.8% with MOLT-4 leukemia.
`CN(C)CCCNC(=O)C(c1ccccc1)c1ccccc1`: the growth was 104% with HCT-15 colon; 95.9% with HT29 colon; 94.5% in the experiment on SNB-75 CNS; 97.3% in the experiment on SNB-19 CNS; 98.2% in the experiment with U251 CNS; 99.1% in the experiment with PC-3 prostate. For the same compound, the growth in the experiment on SK-MEL-5 melanoma was 103%; with UACC-62 melanoma, 98.8%; in the experiment on LOX IMVI melanoma it was 89.3%; in the experiment on SK-MEL-28 melanoma it was 109%; in the experiment on SK-MEL-2 melanoma it was 95.6%; in the experiment on EKVX NSCLC, 106%. Also, the growth was 96.8% in the experiment with SN12C renal; 84.1% in the experiment on UO-31 renal; 88.2% in the experiment with TK-10 renal; 93.5% in the experiment with ACHN renal; 99.5% in the experiment with CAKI-1 renal; 104% with A498 renal. Moreover, the growth in the experiment on CCRF-CEM leukemia is 100%; in the experiment on MOLT-4 leukemia it was 85.3%.
